Hit rate of the full screen: of about 96,000 compounds, about 19,000 (20%) were called active.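 Rule for the calls: active = blocking of liver enzyme CYP2C9 beyond about 50% at 5 µM (limit read from the data); inactive = the rest.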 The list is a sample of the results.

The source of these data is PubChem BioAssay AID777 (Sanford-Burnham Center for Chemical Genomics, 2007).

Chain of Cytochrome P450 2C9 (Homo sapiens) (P11712 whole entry, looked up): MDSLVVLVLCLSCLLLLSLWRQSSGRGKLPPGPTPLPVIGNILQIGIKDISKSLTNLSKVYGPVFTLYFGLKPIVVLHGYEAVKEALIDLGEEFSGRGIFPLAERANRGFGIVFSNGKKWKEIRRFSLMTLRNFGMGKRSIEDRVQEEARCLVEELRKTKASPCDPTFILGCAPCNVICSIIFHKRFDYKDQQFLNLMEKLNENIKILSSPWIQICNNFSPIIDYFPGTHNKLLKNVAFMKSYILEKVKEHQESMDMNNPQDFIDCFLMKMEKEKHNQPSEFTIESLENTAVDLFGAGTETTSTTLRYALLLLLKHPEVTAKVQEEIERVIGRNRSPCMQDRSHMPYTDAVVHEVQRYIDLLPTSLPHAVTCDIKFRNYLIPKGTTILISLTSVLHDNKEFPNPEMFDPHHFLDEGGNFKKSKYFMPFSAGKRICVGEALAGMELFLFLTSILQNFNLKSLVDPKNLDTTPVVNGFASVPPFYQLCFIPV

The assay concerns the target Cytochrome P450 2C9 (Homo sapiens) (UniProt P11712). Description: blockers of cytochrome P450 2C9 activity – biochemical, luminescence, ADME assay, primary screen (AID 777). Conditions: CYP2C9 Supersomes, luciferin-H conversion, at 5 µM, active compounds read high.
In general, inhibition refers to the change of the read-out against control, counted positive when it falls. In the case of `Cn1c(=O)c(C(=O)Nc2ncccn2)c(O)c2ccccc21`, the inhibition was -24.6% (inactive). In the case of `COC(=O)c1sc(=S)n(-c2ccc(Cl)cc2)c1C`, the inhibition was 40.2% (inactive). Turning to `O=C(CSc1nc2ccccc2o1)N1c2ccccc2Sc2ccc(Cl)cc21`, the inhibition was 60.9% (active). Consider `COc1cccc(NC(=O)c2nn(C34CC5CC(CC(C5)C3)C4)cc2[N+](=O)[O-])c1`, for which the inhibition was 11.2% (inactive).

For the molecule `CCOc1cccc(SCc2noc(C(=O)NC(C)C)c2C(=O)O)c1`, the inhibition is 73.7% (active). For the molecule `O=C(c1cccc(N2CCCC2=O)c1)N1CCOCC1`, the inhibition was 5.6% (inactive). The figure for `Cc1ccc2[nH]c3c(=O)n(Cc4ccccn4)cnc3c2c1` is 2.1% (inactive). As to `Fc1ccc(N2CCN(Cc3cnc(Oc4ccc(Br)cc4)s3)CC2)cc1`, the inhibition is 19.7% (inactive). Turning to `CCOC(=O)C1CCN(C(=O)C2CCN(S(=O)(=O)CC)CC2)CC1`, the inhibition is -14.3% (inactive).

As to `CCOC(=O)c1c(C2CC2)csc1NC(=O)CSCc1c(C)noc1C`, the inhibition was 65% (active). With `CCOC(=O)c1ccc(N2C(=O)CC(Sc3nc(O)c(CC)c(=O)[nH]3)C2=O)cc1` (centres undefined), the inhibition was 26.2% (inactive). Turning to `Cc1ccc(F)cc1NC(=O)c1ccc2c(c1)OCO2`, the inhibition was 5.7% (inactive).

As to `O=C(O)CSC(NC(=O)c1cccnc1)(C(F)(F)F)C(F)(F)F`, the inhibition is 3.1% (inactive).

Consider `Cc1ccc(N(CC(=O)Nc2cc(C)cc(C)c2)S(=O)(=O)c2cccc3nonc23)cc1`, for which the inhibition was 48.7% (inactive). In the case of `COc1cccc2cc(C(=O)N(C)C)c(=O)oc12`, the inhibition is -103% (inactive). For `Cc1nc(SCC(=O)N2CC(=O)Nc3ccccc32)c2c(C)c(C)sc2n1`, the inhibition was 55.2% (active). As for `COc1ccccc1CNC(=O)C1CCN(c2nc3ccccc3o2)CC1`, the inhibition was -3.9% (inactive). Take `COc1cccc(Oc2ccc(N)cc2)c1`: the inhibition is 4.7% (inactive). Take `Cc1ccc(C)c(S(=O)(=O)n2cnc3ccccc32)c1`: the inhibition is -14.6% (inactive). Consider `CCOC(=O)CCc1c(C)c(C#N)c2[nH]c3ccccc3n2c1=O`, for which the inhibition is 64.1% (active). Turning to `CCOC(=O)c1c(NC(=O)CCl)sc(C(=O)N(CC)CC)c1C`, the inhibition is 49.6% (inactive).

Consider `COc1ccc2oc(=O)c(C(=O)N3CCCc4ccccc43)cc2c1`, for which the inhibition is -44.4% (inactive). The figure for `O=c1[nH]c(CSc2ncc(-c3ccc(F)cc3)n2Cc2ccco2)nc2ccccc12` is 21.2% (inactive); for `Cc1ccc(C(=O)NNC(=O)OC(C)(C)C)c(Cl)c1` it is 1.9% (inactive); for `CCOC(=O)N1CCN(C(=O)CSc2ccc(Cl)cc2)CC1` it is 42.4% (inactive). In the case of `CCOc1ccc(NC(=O)CSc2nc3c(c(=O)n2-c2ccccc2OC)SCC3)cc1`, the inhibition is 40.8% (inactive). The figure for `CCOC(=O)c1cc(NC(=O)c2ccc(Cl)cc2)c(=O)oc1-c1ccccc1` is -22.2% (inactive); for `O=C(c1ccc(F)cc1)c1c[nH]c(C(=O)NCc2cccnc2)c1` it is 45.9% (inactive); for `Cc1cc(C)cc(N(CC(=O)N2CC=C(c3ccccc3)CC2)S(=O)(=O)c2c(C)noc2C)c1` it is 90.8% (active).

Regarding `NC(=O)CSc1oc(-c2cccs2)nc1S(=O)(=O)c1ccccc1`, the inhibition was 30.5% (inactive).

Turning to `Cc1c(NC(=O)CSc2cccc3cccnc23)c(=O)n(-c2ccccc2)n1C`, the inhibition was -25.5% (inactive). For the molecule `O=C(NCc1ccccn1)c1c(O)c2c([nH]c1=O)CCCC2`, the inhibition is 15% (inactive). With `CCCCOc1ccc(-c2ncc(C(=O)OCC)c(N)n2)cc1`, the inhibition was -19.4% (inactive). In the case of `COc1ccc(NC(=O)Cn2c(-c3ccc(OC)cc3)cn(-c3ccc(C)cc3)c2=O)cc1`, the inhibition was 10% (inactive).

As to `Cc1ccc(-c2noc(CSc3nnc(-c4ccncc4)n3-c3ccc(F)cc3)n2)cc1`, the inhibition is 70.7% (active). For the molecule `Cn1c(=NC(=O)c2ccco2)sc2cccc(F)c21`, the inhibition is 1% (inactive).

Turning to `CCCCSc1nnc(-c2ccc(NC(=O)CC)cc2)n1C`, the inhibition is -15.8% (inactive). For `COc1cc(C(=O)N(Cc2ccc(N(C)C)cc2)C2CCS(=O)(=O)C2)cc(OC)c1OC` (centres undefined), the inhibition was 5.2% (inactive). As to `Cc1noc(C)c1CSCC(=O)Nc1nc2ccc(Oc3ccccc3)cc2s1`, the inhibition was 44.1% (inactive). Regarding `O=C(NNC(=O)c1cccnc1)Nc1ccccc1`, the inhibition was -10.1% (inactive). The figure for `N#Cc1ccc(-c2ccc(F)cc2)nc1Sc1ccccc1` is 13.2% (inactive).

`COc1ccc(-c2cc(C(=O)NCc3ccco3)no2)cc1OC`: the inhibition is -47% (inactive).

In the case of `CCOC(=O)c1cnc(-c2ccccc2)nc1Oc1ccc(C)cc1`, the inhibition is 65.7% (active). Take `C=CCOc1ccc(/C=N/n2cncn2)cc1OC`: the inhibition was 57.5% (active). On to `CS(=O)(=O)N(CC(=O)Nc1ccc(F)cc1F)c1cccc([N+](=O)[O-])c1`, for which the inhibition is 13.3% (inactive). For `c1ccc(CCN2CN=C(Nc3nc4ccccc4o3)NC2)cc1`, the inhibition is 6.5% (inactive). As to `COCCCn1c(CCC(=O)O)ccc1-c1ccc(F)cc1`, the inhibition was 39.8% (inactive). Consider `CSCC[C@H](NC(=O)NCc1cccs1)C(=O)O`, for which the inhibition is -6.8% (inactive). Take `O=C(NCCCN1CCCCC1)c1ccc2c(c1)NC(=O)C(N1CCOCC1)S2` (centres undefined): the inhibition is -7.1% (inactive). The same measure for `Cn1c(CC(=O)Nc2ccccc2)nnc1SCC(=O)c1ccccc1`: 76.5% (active); for `Cc1ccc(S(=O)(=O)N2CCN(C(=O)CCC(=O)NC3CCCc4ccccc43)CC2)cc1` (centres undefined): 32.1% (inactive). On to `COC(=O)C(C)N(C#N)c1nc(C)nc(C)n1` (centres undefined), for which the inhibition is -136% (inactive). With `NC(=S)c1ccc(C(N)=S)o1`, the inhibition is 23.3% (inactive).

Consider `CCOC(=O)C1=NNC2(c3ccc(Cl)cc3)C(=O)N(c3cc(C)cc(C)c3)C(=O)C12` (centres undefined), for which the inhibition was 64.1% (active). `Fc1ccc(OCc2nn3c(Cn4nnc5ccccc54)nnc3s2)cc1`: the inhibition is 23.6% (inactive). With `CCCN1Cc2cccc(C(=O)NCc3ccccc3)c2C1=O`, the inhibition was 16.3% (inactive). As to `COC(=O)c1ccccc1NC(=O)CN(Cc1ccc(Cl)cc1)S(C)(=O)=O`, the inhibition is 55.5% (active). `O=C(c1cccs1)N1CCN(C(=O)N2CCOCC2)CC1`: the inhibition was -2% (inactive). In the case of `Cc1cc(C)c2c(n1)nn1c(-n3ccnc3)cc(C)nc21`, the inhibition is -4.3% (inactive). Regarding `CCN(c1ccccc1)S(=O)(=O)c1cccc(C(=O)O)c1`, the inhibition is 33.3% (inactive). The same measure for `Cc1cc(OC(=O)c2ccc(Cl)cc2)cc(=O)n1C`: 32% (inactive); for `CCn1c(=O)c(=O)n(CC)c2cc(S(=O)(=O)N3CCc4ccccc43)ccc21`: 96.5% (active); for `CCN1CCN(C(c2cccnc2)c2cc(Cl)c3cccnc3c2O)CC1` (centres undefined): 29.8% (inactive). `Cn1c(=O)[nH]c(=O)c2c1nc(N1CCCCCC1)n2CC(=O)c1ccccc1`: the inhibition is 7.5% (inactive).
